Consider eight molecules from ChEMBL document CHEMBL1961873, “Compounds: GSK PKIS; Assays: Nanosyn kinase panel” (2012).

SMILES strings stand for the structures.

For experiment [1], the target named is Serine/threonine-protein kinase pim-2 (Homo sapiens) (UniProt Q9P1W9). Particulars: at 1 µM.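 Also: each value is a mean of the inhibition measurements against the kinase.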
Experiment [2] deals with Serine/threonine-protein kinase pim-3 (Homo sapiens) (UniProt Q86V86). Particulars: at 0.1 µM.
The target is the same in experiment [3]. As to conditions: at 1 µM.
The target of experiment [4] is T1, MAP kinase-activated protein kinase 5 (Homo sapiens) (UniProt Q8IW41).
T1 sequence (whole entry): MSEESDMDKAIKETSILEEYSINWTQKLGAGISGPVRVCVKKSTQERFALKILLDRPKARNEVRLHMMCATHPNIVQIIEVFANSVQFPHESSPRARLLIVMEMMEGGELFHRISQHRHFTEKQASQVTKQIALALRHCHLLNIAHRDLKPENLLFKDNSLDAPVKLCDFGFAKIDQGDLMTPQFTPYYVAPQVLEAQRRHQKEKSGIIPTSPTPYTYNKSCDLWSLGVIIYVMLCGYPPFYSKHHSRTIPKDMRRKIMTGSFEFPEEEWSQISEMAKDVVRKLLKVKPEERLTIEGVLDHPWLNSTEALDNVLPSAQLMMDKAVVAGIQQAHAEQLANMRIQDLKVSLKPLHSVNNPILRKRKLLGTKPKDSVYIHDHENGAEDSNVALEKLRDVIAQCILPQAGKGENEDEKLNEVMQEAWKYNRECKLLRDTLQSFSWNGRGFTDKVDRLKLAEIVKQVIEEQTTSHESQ
As to conditions: at 0.1 µM.

In experiment [5] the target is T1, MAP kinase-activated protein kinase 5 (Homo sapiens). As to conditions: at 1 µM.
In experiment [6] the target is Serine/threonine-protein kinase SIK1 (Homo sapiens) (UniProt P57059). As to conditions: at 0.1 µM.
Sequence of Serine/threonine-protein kinase SIK1 (Homo sapiens) (P57059 whole entry): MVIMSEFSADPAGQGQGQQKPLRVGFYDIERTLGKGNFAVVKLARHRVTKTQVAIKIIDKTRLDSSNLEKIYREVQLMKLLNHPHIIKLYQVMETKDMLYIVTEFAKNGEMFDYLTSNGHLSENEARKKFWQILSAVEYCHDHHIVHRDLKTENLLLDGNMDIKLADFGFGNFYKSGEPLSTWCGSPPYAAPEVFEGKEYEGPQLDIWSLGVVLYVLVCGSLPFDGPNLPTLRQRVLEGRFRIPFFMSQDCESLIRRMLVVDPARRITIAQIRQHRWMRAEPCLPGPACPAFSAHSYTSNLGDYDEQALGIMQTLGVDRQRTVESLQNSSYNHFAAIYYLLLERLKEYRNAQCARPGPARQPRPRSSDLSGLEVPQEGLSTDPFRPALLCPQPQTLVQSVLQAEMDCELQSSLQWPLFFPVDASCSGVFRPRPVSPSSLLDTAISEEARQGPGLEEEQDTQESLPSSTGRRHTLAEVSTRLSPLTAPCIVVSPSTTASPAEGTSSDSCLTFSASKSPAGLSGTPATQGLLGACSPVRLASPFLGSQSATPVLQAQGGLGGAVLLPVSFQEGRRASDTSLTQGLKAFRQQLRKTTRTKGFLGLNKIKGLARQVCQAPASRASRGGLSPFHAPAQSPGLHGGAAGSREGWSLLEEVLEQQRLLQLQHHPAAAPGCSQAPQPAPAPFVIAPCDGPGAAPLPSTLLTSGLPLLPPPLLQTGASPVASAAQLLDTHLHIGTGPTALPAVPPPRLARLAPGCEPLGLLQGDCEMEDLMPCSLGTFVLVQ
Experiment [7] shares this target. Particulars: at 1 µM.
Experiment [8] deals with Serine/threonine-protein kinase SIK2 (Homo sapiens) (UniProt Q9H0K1). As to conditions: at 0.1 µM.
Sequence of Serine/threonine-protein kinase SIK2 (Homo sapiens) (Q9H0K1 whole entry, looked up): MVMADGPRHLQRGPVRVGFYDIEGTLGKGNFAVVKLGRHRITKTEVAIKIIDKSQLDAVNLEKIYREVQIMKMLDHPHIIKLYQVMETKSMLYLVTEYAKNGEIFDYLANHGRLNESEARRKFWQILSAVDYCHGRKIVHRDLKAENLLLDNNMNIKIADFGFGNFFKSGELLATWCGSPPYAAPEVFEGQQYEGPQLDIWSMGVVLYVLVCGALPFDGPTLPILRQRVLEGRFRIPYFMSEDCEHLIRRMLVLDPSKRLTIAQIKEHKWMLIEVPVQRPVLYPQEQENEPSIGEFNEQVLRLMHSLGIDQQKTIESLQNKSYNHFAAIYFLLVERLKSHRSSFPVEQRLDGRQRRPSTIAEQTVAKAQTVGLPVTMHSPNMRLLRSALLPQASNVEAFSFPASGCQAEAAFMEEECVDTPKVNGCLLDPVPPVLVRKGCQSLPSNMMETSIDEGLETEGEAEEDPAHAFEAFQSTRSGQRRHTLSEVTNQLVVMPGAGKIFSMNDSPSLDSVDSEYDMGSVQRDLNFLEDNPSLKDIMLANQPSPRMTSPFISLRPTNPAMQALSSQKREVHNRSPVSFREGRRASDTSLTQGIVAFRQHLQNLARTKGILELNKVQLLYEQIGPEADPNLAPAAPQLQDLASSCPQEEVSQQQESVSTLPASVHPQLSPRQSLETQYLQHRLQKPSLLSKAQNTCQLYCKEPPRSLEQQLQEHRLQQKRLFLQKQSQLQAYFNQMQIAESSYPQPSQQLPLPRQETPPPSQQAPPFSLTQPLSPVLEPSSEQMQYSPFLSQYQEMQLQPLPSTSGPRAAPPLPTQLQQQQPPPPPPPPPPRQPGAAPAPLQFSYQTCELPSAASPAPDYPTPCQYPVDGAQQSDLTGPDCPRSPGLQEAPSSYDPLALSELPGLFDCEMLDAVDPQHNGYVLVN
The target is the same in experiment [9]. As to conditions: at 1 µM.
The target of experiment [10] is T2, Serine/threonine-protein kinase TBK1 (Homo sapiens) (UniProt Q9UHD2).
T2 sequence (whole entry): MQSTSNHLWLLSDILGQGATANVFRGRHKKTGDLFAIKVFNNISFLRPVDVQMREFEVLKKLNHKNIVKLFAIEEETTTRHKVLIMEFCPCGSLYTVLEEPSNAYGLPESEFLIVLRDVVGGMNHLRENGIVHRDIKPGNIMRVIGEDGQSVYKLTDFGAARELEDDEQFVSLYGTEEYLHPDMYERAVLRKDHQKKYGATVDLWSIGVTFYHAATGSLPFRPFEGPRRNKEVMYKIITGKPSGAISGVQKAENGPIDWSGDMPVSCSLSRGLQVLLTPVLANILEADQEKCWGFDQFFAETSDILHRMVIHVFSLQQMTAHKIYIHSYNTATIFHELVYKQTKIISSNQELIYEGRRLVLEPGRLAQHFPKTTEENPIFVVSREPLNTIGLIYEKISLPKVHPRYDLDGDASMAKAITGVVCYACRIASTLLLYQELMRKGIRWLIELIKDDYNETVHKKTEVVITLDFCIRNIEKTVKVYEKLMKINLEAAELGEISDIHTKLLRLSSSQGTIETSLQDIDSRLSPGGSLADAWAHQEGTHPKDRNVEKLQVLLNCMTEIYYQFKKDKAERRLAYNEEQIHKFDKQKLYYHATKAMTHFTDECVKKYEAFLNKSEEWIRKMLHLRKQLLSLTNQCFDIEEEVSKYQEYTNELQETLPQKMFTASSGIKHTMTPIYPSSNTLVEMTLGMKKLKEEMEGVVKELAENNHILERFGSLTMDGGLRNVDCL
As to conditions: at 0.1 µM.

For experiment [11], the target named is T2, Serine/threonine-protein kinase TBK1 (Homo sapiens). As to conditions: at 1 µM.
Experiment [12] has as its target T3, Testis-specific serine/threonine-protein kinase 1 (Homo sapiens) (UniProt Q9BXA7).
T3 sequence (whole entry): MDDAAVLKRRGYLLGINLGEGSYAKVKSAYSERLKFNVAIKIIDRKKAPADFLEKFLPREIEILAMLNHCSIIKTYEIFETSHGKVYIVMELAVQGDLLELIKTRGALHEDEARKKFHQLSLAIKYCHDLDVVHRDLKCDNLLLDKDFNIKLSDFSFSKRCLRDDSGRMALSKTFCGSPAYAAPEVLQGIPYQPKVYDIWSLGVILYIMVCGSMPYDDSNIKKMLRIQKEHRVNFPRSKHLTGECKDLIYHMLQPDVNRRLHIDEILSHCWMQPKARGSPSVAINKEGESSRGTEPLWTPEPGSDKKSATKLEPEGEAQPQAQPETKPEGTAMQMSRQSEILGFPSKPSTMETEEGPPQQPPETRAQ
As to conditions: at 0.1 µM.

Experiment [13] has as its target T3, Testis-specific serine/threonine-protein kinase 1 (Homo sapiens). Particulars: at 1 µM.
The target of experiment [14] is T4, Testis-specific serine/threonine-protein kinase 2 (Homo sapiens) (UniProt Q96PF2).
T4 sequence (whole entry): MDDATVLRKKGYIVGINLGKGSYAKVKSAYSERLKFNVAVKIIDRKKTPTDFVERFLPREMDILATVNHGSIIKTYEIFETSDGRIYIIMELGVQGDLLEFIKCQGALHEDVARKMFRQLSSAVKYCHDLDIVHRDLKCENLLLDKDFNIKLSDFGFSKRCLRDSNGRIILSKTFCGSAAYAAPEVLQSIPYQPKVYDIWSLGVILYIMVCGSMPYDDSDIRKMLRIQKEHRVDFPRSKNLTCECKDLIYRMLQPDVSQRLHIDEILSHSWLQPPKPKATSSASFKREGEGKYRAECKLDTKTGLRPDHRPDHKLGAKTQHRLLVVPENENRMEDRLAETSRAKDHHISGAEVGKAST
As to conditions: at 0.1 µM.

The target of experiment [15] is T4, Testis-specific serine/threonine-protein kinase 2 (Homo sapiens). As to conditions: at 1 µM.
Experiment [16] has as its target Casein kinase I isoform alpha (Homo sapiens) (UniProt P48729). Particulars: at 0.1 µM.
For experiment [17] the target is unchanged. Particulars: at 1 µM.
Experiment [18] concerns the target Casein kinase I isoform gamma-1 (Homo sapiens) (UniProt Q9HCP0). As to conditions: at 0.1 µM.
Experiment [19] has the same target. As to conditions: at 1 µM.
Experiment [20] has as its target Casein kinase I isoform gamma-2 (Homo sapiens) (UniProt P78368). As to conditions: at 0.1 µM.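 Also: values are mean inhibition figures reported as part of the GSK PKIS dataset.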

Sequence of Serine/threonine-protein kinase pim-2 (Homo sapiens) (Q9P1W9 whole entry, looked up): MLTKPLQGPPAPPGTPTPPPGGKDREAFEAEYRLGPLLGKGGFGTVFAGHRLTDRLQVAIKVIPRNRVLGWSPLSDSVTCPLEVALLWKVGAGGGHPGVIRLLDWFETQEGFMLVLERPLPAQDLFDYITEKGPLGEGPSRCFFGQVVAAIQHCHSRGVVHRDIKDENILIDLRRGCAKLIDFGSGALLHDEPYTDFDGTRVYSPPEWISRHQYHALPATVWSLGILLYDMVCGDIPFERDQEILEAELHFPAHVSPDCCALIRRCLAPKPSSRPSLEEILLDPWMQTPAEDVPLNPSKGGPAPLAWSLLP
Sequence of Casein kinase I isoform gamma-2 (Homo sapiens) (P78368 whole entry, looked up, canonical isoform): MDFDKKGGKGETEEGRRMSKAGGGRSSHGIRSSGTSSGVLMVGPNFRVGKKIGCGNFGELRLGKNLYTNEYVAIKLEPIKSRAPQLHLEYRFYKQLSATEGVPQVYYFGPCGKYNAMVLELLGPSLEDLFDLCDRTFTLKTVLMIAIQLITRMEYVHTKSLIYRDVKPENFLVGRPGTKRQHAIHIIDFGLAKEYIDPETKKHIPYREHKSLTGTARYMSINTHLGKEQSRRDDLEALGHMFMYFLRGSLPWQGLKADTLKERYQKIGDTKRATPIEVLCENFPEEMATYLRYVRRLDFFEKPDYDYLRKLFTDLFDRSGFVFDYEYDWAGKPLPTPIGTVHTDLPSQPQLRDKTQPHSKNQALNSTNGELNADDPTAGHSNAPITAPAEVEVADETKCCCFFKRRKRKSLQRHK
Sequence of Casein kinase I isoform gamma-1 (Homo sapiens) (Q9HCP0 whole entry, looked up, canonical isoform): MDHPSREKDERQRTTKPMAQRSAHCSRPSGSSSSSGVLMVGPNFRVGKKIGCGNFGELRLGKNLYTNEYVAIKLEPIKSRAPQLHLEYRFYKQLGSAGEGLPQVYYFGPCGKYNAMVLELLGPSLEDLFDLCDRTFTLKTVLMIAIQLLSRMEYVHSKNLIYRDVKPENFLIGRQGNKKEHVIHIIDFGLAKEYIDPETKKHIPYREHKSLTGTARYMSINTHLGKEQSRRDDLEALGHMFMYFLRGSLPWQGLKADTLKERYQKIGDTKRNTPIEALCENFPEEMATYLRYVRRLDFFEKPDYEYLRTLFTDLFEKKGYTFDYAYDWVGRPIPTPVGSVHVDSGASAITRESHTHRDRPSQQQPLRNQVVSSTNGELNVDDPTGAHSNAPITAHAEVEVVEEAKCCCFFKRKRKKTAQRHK
Sequence of Casein kinase I isoform alpha (Homo sapiens) (P48729 2-337 limits assumed): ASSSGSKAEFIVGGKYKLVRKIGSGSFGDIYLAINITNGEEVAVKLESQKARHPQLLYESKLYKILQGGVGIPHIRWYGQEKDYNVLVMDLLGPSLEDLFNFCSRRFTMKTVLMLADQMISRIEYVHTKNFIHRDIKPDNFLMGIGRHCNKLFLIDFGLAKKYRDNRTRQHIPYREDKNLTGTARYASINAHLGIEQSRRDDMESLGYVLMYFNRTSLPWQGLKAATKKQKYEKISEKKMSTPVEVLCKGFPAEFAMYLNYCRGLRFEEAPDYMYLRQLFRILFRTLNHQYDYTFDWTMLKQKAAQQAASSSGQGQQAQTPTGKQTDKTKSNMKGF

`O=C(O[C@H]1CN[C@H](C#Cc2cc3ncnc(Nc4ccc(Cc5ccccc5)cc4)c3s2)C1)N1CCOCC1`: the inhibition in experiment [1] was 1.06%; in [2], 1.54%; in experiment [3] it was 3.8%; in experiment [4], 0.58%; in [5], -0.05%; in experiment [6] it was 0.92%. In addition, the inhibition in experiment [7] was -0.23%; in experiment [8], -0.21%; in [9], -0.83%; in experiment [10], -0.27%; in experiment [11], 1.65%; in [12], 0.42%. The inhibition in [13] is 0.57%; in experiment [14] it was 1.12%; in experiment [15], -0.88%; in [16] it was 0.51%; in [17], 1.74%; in experiment [18], 2.25%. For the same molecule, the inhibition in experiment [19] is 2.28%; in experiment [20], 2.49%.
As for `Fc1ccc(-c2cc(-c3c[nH]nc3-c3ccccn3)ccn2)cc1`, the inhibition is -1.45% in experiment [1]; -0.42% in [2]; 1.85% in [3]; 2.19% in experiment [4]; 4.27% in experiment [5]; 3.49% in [6]. For the same molecule, the inhibition in [7] turned out to be 8.52%; in experiment [8], 7.67%; in [9], 8%; in experiment [10], 0.43%; in [11], 3.03%; in [12], 6.33%. Moreover, the inhibition in [13] was 9.18%; in experiment [14], 4.38%; in experiment [15] it was 6.99%; in experiment [16], 3.27%; in [17], 5.16%; in experiment [18], 4.51%. For the same molecule, the inhibition in [19] came out at 7.09%; in [20], 4.03%.
As to `Nc1nc(-c2ccc(F)cc2)c(-c2ccc3ncccc3n2)s1`, the inhibition is 0.96% in experiment [1]; 0.41% in [2]; 2.02% in [3]; 1.52% in experiment [4]; 2.44% in experiment [5]; 11.6% in [6]. Besides, the inhibition in [7] was 7.23%; in experiment [8] it was 8.76%; in experiment [9] it was 11.6%; in experiment [10], 3.41%; in experiment [11], 6.6%; in experiment [12], 4.27%. In addition, the inhibition is 6.63% in experiment [13]; 2.36% in [14]; 2.23% in [15]; 3.47% in [16]; 15.2% in [17]; 4.29% in experiment [18]. In addition, the inhibition in [19] amounted to 10.5%; in experiment [20], 3.47%.
Take `CCNC(=O)O[C@H]1CN[C@H](C#Cc2cc3ncnc(Nc4ccc(OCc5cccc(F)c5)c(Cl)c4)c3s2)C1`: the inhibition was -0.15% in [1]; -0.41% in experiment [2]; -2.78% in [3]; 0.89% in experiment [4]; 0.04% in experiment [5]; 9.17% in [6]. For the same molecule, the inhibition came to 7.09% in experiment [7]; 4.37% in [8]; 4.15% in experiment [9]; 1.48% in experiment [10]; 3.67% in [11]; 2.93% in experiment [12]. The inhibition in [13] was -2.91%; in experiment [14], 3.47%; in experiment [15], -1.23%; in [16] it was 1.8%; in experiment [17], 1.43%; in experiment [18] it was 2.15%. For the same molecule, the inhibition turned out to be 2.01% in [19] and 1.8% in experiment [20].
Take `[O-][S+]1CCN(Cc2ccc(-c3ccc4ncnc(Nc5ccc(OCc6cccc(F)c6)c(Cl)c5)c4c3)o2)CC1`: the inhibition in experiment [1] amounted to 0.11%; in experiment [2], 0.21%; in [3], 1.34%; in experiment [4], 2%; in experiment [5], 2.05%; in experiment [6], 5.68%. The inhibition in experiment [7] came out at 12.1%; in [8], 8.92%; in experiment [9], 10.4%; in experiment [10] it was 5.39%; in experiment [11], 5.41%; in [12] it was 5.74%. The inhibition in experiment [13] was determined as 5.31%; in [14] it was 3.26%; in [15] it was 3.22%; in experiment [16] it was 5.02%; in experiment [17], 4.04%; in experiment [18], 4.04%. Also, the inhibition stood at 5.15% in experiment [19] and 3.65% in experiment [20].
Take `Fc1ccc(-c2nn3ccccc3c2-c2ccncc2)cc1`: the inhibition in [1] was -0.05%; in [2] it was -0.94%; in experiment [3] it was -1.43%; in experiment [4], 0.01%; in [5], -0.42%; in [6], 1.08%. The inhibition in experiment [7] came out at 4.41%; in experiment [8], 0%; in experiment [9], 14.9%; in experiment [10], 2.66%; in [11] it was 0.18%; in [12], 1.12%. In addition, the inhibition in experiment [13] is 1.44%; in [14], -0.56%; in experiment [15], 0.24%; in [16], 13.7%; in [17], 58.4%; in experiment [18], 1.48%. In addition, the values for the inhibition in [19] and in experiment [20] were 8.01% and 1.65%, respectively.
`COc1cccc(-n2ncc3c(N/N=C/c4ccc(F)cc4)ncnc32)c1`: the inhibition worked out at 0.1% in experiment [1]; 0.77% in experiment [2]; 0.03% in experiment [3]; 1.85% in [4]; 2.88% in experiment [5]; 9.59% in experiment [6]. Further, the inhibition in [7] was 14%; in experiment [8], 6.43%; in experiment [9], 13.7%; in experiment [10], 2.42%; in [11], 6.85%; in experiment [12], 3.31%. Further, the inhibition in experiment [13] is 5.3%; in experiment [14] it was 4.45%; in [15], 2.25%; in experiment [16], 4.03%; in experiment [17], 4.98%; in experiment [18], 3.78%. The inhibition in experiment [19] came out at 4.75%; in experiment [20], 3.98%.
Take `NS(=O)(=O)c1ccc(Nc2ncc(-c3ccccc3)o2)cc1`: the inhibition is 0.32% in [1]; -0.13% in experiment [2]; 0.88% in experiment [3]; 1.46% in experiment [4]; 1.61% in [5]; 6.09% in experiment [6]. Moreover, the inhibition came to 9.25% in experiment [7]; 6.43% in [8]; 18.9% in experiment [9]; 3.13% in experiment [10]; 8.12% in experiment [11]; 1.35% in experiment [12]. The inhibition in experiment [13] turned out to be 2.89%; in experiment [14], 1.54%; in [15], 1.1%; in experiment [16] it was 1.88%; in experiment [17], 7.88%; in experiment [18] it was 2.83%. For the same molecule, the results for the inhibition in experiment [19] and in experiment [20] were 4.94% and 2.8%, respectively.
